Test results as given in PubChem BioAssay AID1159580 (chemical genetic matrix, 2015).
Values joined by “and” are separate entries in the source; they are usually repeats but may differ in a detail not shown here. Equal values may be shown once. Among all 5,500 compounds or so, about 2,000 (36%) were called active. Not shown: some 18% with an inconclusive outcome. Cut-off read from the data, not from the text of the source: active = normalized growth mostly below about 0.91 (no sharp cut-off); inconclusive = no clear call, values can overlap the other calls; inactive = mostly above about 0.92. This is one part of the list.

Assay: chemical genetic growth profiling, strain panel (AID 1159580);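 note: tested at 20 µM; growth read once vehicle control cultures reached saturation at 30 °C; 1 = growth at the plate median or of vehicle wells; lower values mean less growth of the strain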
Conditions: S. cerevisiae deletion strains, growth OD

Measured: normalized growth

Clc1cccc(Cl)c1NC1=NCCN1
inactive: locus YAL021C, strain ccr4, active compounds read low 0.973 | locus YAL026C, strain drs2, active compounds read low 1.01 | locus YAL030W, strain snc1, active compounds read low 0.993 | locus YAL040C, strain CLN3, active compounds read low 0.999 | locus YBL061C, strain skt5, active compounds read low 0.972 | locus YBR009C, strain hhf1, active compounds read low 1 | locus YBR021W, strain FUR4, active compounds read low 1.03 | locus YBR023C, strain chs3, active compounds read low 0.983 | locus YBR171W, strain sec66, active compounds read low 0.977 | locus YBR229C, strain ROT2, active compounds read low 0.999 | locus YBR231C, strain swc5, active compounds read low 0.998 | locus YBR279W, strain paf1, active compounds read low 1.01 | locus YCL011C, strain gbp2, active compounds read low 0.96 | locus YCL016C, strain dcc1, active compounds read low 0.962 | locus YCL029C, strain bik1, active compounds read low 1.02 | locus YCL061C, strain MRC1, active compounds read low 0.989 | locus YCL069W, strain vba3, active compounds read low 0.991 | locus YCR088W, strain abp1, active compounds read low 0.992 | locus YDL005C, strain med2, active compounds read low 0.996 | locus YDL035C, strain GPR1, active compounds read low 1.02 | locus YDL040C, strain nat1, active compounds read low 1.01 | locus YDL074C, strain BRE1, active compounds read low 1.03 | locus YDL101C, strain DUN1, active compounds read low 1.02 | locus YDL134C, strain PPH21, active compounds read low 1.01 | locus YDL185W, strain tfp1, active compounds read low 1.01 | locus YDL192W, strain arf1, active compounds read low 1.02 | locus YDR001C, strain nth1, active compounds read low 0.972 | locus YDR069C, strain doa4, active compounds read low 0.992 | locus YDR101C, strain arx1, active compounds read low 1.03 | locus YDR137W, strain rgp1, active compounds read low 0.959 | locus YDR150W, strain NUM1, active compounds read low 1.01 | locus YDR159W, strain sac3, active compounds read low 1.01 | locus YDR162C, strain NBP2, active compounds read low 1.01 | locus YDR195W, strain ref2 0.994 | locus YDR297W, strain sur2, active compounds read low 0.98 | locus YDR318W, strain mcm21, active compounds read low 1.02 | locus YDR334W, strain swr1, active compounds read low 0.954 | locus YDR335W, strain msn5, active compounds read low 0.973 | locus YDR388W, active compounds read low 1.01 | locus YDR392W, strain spt3, active compounds read low 0.904 | locus YDR502C, strain sam2, active compounds read low 1.03 | locus YEL003W, strain gim4, active compounds read low 0.984 | locus YEL037C, strain rad23, active compounds read low 0.999 | locus YEL061C, strain CIN8 (second series), active compounds read low 0.988 | locus YEL061C, strain CIN8, active compounds read low 1.01 | locus YER002W, strain NOP16, active compounds read low 0.99 | locus YER015W, strain faa2, active compounds read low 1 | locus YER016W, strain bim1, active compounds read low 0.996 | locus YER110C, active compounds read low 1.02 | locus YER111C, strain swi4, active compounds read low 0.993 | locus YER155C, strain BEM2 (second series), active compounds read low 1 | locus YER155C, strain BEM2, active compounds read low 1.01 | locus YER167W, strain BCK2, active compounds read low 1.01 | locus YFR010W, strain ubp6, active compounds read low 0.998 | locus YGL078C, strain dbp3, active compounds read low 1.03 | locus YGL086W, strain mad1, active compounds read low 1.06 | locus YGL167C, strain pmr1, active compounds read low 0.991 | locus YGL173C, strain kem1, active compounds read low 0.985 | locus YGL227W, strain vid30, active compounds read low 0.992 | locus YGL240W, strain doc1, active compounds read low 0.995 | locus YGL248W, strain PDE1, active compounds read low 1.03 | locus YGL253W, strain hxk2, active compounds read low 0.963 | locus YGR135W, strain pre9, active compounds read low 1.04 | locus YGR229C, strain SMI1, active compounds read low 0.992 | locus YGR252W, strain gcn5, active compounds read low 1.05 | locus YHR013C, strain ard1, active compounds read low 0.965 | locus YHR027C, strain rpn1, active compounds read low 0.98 | locus YHR030C, strain SLT2, active compounds read low 1.01 and 0.969 | locus YHR079C, strain IRE1 (second series), active compounds read low 1.02 | locus YHR079C, strain IRE1, active compounds read low 0.98 | locus YHR094C, strain hxt1, active compounds read low 1.02 | locus YHR129C, strain ARP1, active compounds read low 1.01 | locus YHR142W, strain chs7, active compounds read low 0.932 | locus YHR200W, strain rpn10, active compounds read low 1.02 | locus YIL066C, strain RNR3, active compounds read low 1.01 | locus YIL073C, strain SPO22, active compounds read low 1.07 | locus YIL125W, strain kgd1, active compounds read low 1.02 | locus YIR030C, strain dcg1, active compounds read low 1.01 | locus YJL092W, strain hpr5, active compounds read low 0.994 | locus YJL095W, strain BCK1 (second series), active compounds read low 0.983 | locus YJL095W, strain BCK1, active compounds read low 1.04 and 0.975 | locus YJL115W, strain asf1, active compounds read low 0.969 | locus YJL129C, strain trk1, active compounds read low 0.97 | locus YJL134W, strain LCB3, active compounds read low 1.01 | locus YJL154C, strain vps35, active compounds read low 0.972 | locus YJL164C, strain tpk1, active compounds read low 0.996 | locus YJL166W, strain qcr8, active compounds read low 0.953 | locus YJL168C, strain set2, active compounds read low 1.02 | locus YJL187C, strain SWE1 (second series), active compounds read low 1.03 | locus YJL187C, strain SWE1, active compounds read low 1 | locus YJR043C, strain POL32, active compounds read low 1.03 | locus YJR066W, strain TOR1, active compounds read low 0.996 | locus YJR075W, strain HOC1, active compounds read low 1.01 | locus YKL009W, strain mrt4, active compounds read low 1.02 | locus YKL068W, active compounds read low 1 | locus YKL085W, strain MDH1 (second series), active compounds read low 1.06 | locus YKL085W, strain MDH1, active compounds read low 1.06 | locus YKL160W, strain elf1, active compounds read low 0.951 | locus YKL190W, strain CNB1, active compounds read low 1.01 | locus YKR001C, strain vps1, active compounds read low 1.01 | locus YKR026C, strain gcn3, active compounds read low 0.986 | locus YKR091W, strain srl3, active compounds read low 0.982 | locus YLL001W, strain dnm1, active compounds read low 0.933 | locus YLL026W, active compounds read low 0.986 | locus YLL041C, strain sdh2, active compounds read low 1 | locus YLR027C, strain aat2, active compounds read low 1.01 | locus YLR039C, strain RIC1, active compounds read low 1.01 | locus YLR058C, strain SHM2, active compounds read low 1.02 | locus YLR102C, strain apc9, active compounds read low 1.01 | locus YLR113W, strain HOG1, active compounds read low 0.951 | locus YLR221C, strain rsa3, active compounds read low 0.944 | locus YLR258W, strain gsy2, active compounds read low 0.985 | locus YLR262C, strain YPT6 (second series), active compounds read low 0.974 | locus YLR262C, strain YPT6, active compounds read low 0.982 | locus YLR268W, strain sec22, active compounds read low 1.02 | locus YLR320W, strain mms22, active compounds read low 0.944 | locus YLR330W, strain CHS5, active compounds read low 1.01 | locus YLR342W, strain FKS1 (second series), active compounds read low 1.01 | locus YLR342W, strain FKS1, active compounds read low 0.995 | locus YLR357W, strain rsc2, active compounds read low 0.974 | locus YLR370C, strain arc18, active compounds read low 0.968 | locus YLR371W, strain rom2, active compounds read low 1.01 | locus YLR384C, strain iki3, active compounds read low 0.988 | locus YLR418C, strain cdc73, active compounds read low 1.05 | locus YML016C, strain PPZ1, active compounds read low 1 | locus YML032C, strain rad52, active compounds read low 1.02 | locus YML120C, strain ndi1, active compounds read low 0.941 | locus YML124C, strain tub3, active compounds read low 1.01 | locus YMR058W, strain fet3, active compounds read low 0.99 | locus YMR078C, strain ctf18, active compounds read low 1.01 | locus YMR125W, strain sto1, active compounds read low 0.958 | locus YMR129W, active compounds read low 0.999 | locus YMR205C, strain PFK2, active compounds read low 0.947 | locus YMR223W, strain ubp8, active compounds read low 1.04 | locus YMR231W, strain pep5, active compounds read low 0.999 | locus YMR263W, strain SAP30, active compounds read low 0.988 | locus YMR307W, strain GAS1, active compounds read low 1.09 | locus YNL067W, strain RPL9B, active compounds read low 1.05 | locus YNL071W, strain lat1, active compounds read low 0.993 | locus YNL175C, strain NOP13, active compounds read low 1.01 | locus YNL183C, strain NPR1, active compounds read low 0.926 | locus YNL197C, strain WHI3, active compounds read low 0.999 | locus YNL209W, strain ssb2, active compounds read low 0.991 | locus YNL224C, strain SQS1, active compounds read low 1 | locus YNL233W, strain BNI4, active compounds read low 1.02 | locus YNL248C, strain rpa49, active compounds read low 0.995 | locus YNL250W, strain rad50, active compounds read low 1.02 | locus YNL271C, strain bni1, active compounds read low 1.02 | locus YNL298W, strain CLA4, active compounds read low 1.02 | locus YNL307C, strain MCK1, active compounds read low 1.02 | locus YNL322C, strain KRE1 (second series), active compounds read low 0.982 | locus YNR049C, strain mso1, active compounds read low 0.981 | locus YNR052C, strain pop2, active compounds read low 1.02 | locus YOL006C, strain TOP1, active compounds read low 1.18 | locus YOL012C, strain htz1 0.754 | locus YOL147C, strain pex11, active compounds read low 1.02 | locus YOR001W, strain rrp6, active compounds read low 1.04 | locus YOR061W, strain CKA2, active compounds read low 1.01 | locus YOR069W, strain VPS5, active compounds read low 1.01 | locus YOR070C, strain gyp1, active compounds read low 0.996 | locus YOR080W, strain dia2, active compounds read low 0.979 | locus YOR083W, strain WHI5 (second series), active compounds read low 0.997 | locus YOR083W, strain WHI5, active compounds read low 0.957 | locus YOR106W, strain vam3, active compounds read low 0.944 | locus YOR136W, strain idh2, active compounds read low 1.03 | locus YOR144C, strain elg1, active compounds read low 1.01 | locus YOR184W, strain ser1, active compounds read low 1.03 | locus YOR231W, strain MKK1, active compounds read low 0.989 | locus YOR265W, strain rbl2, active compounds read low 1 | locus YOR270C, strain vph1, active compounds read low 0.939 | locus YOR290C, strain snf2, active compounds read low 0.939 | locus YOR316C, strain cot1, active compounds read low 1.02 | locus YPL051W, strain arl3, active compounds read low 0.991 | locus YPL055C, strain LGE1, active compounds read low 1.04 | locus YPL078C, strain atp4, active compounds read low 0.954 | locus YPL106C, strain sse1, active compounds read low 0.94 | locus YPL240C, strain hsp82, active compounds read low 1 | locus YPL256C, strain CLN2, active compounds read low 0.993 | locus YPR119W, strain clb2, active compounds read low 1.02 | locus YPR141C, strain kar3, active compounds read low 1.01 | locus YPR163C, strain tif3, active compounds read low 1.01 | locus YPR167C, strain met16, active compounds read low 1.01 | strain wtn01, active compounds read low 1.04
